Data published in PubChem BioAssay (NCI).
Compounds without any hit were thinned out: in the full panel of roughly 83,000, 20% have a hit.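 Values shown are percent growth following 48 h exposure of cells in 96-well plates to a single concentration of compound; below 10 was considered active.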 A number with no mark means an inactive call. The source made the active and inactive calls.

Test system: CAKI-1 renal
Test: NCI-60 one-dose screen, 48 h (100 = growth as untreated, 0 = no growth, -100 = all killed)
Settings: 10 µM unless noted

Row | SMILES | growth
1 | CCCCCCCC[C@@H]1N[C@@H](C(=O)OC)Cc2c1[nH]c1ccccc21 | 78.8%
2 | COC(=O)c1cc(N=C2NC(=O)/C(=C/C=C/c3ccccc3)S2)ccc1O | 29%
3 | CSc1nnc(-c2cc3c([nH]c4ccccc43)c(-c3cccc(O)c3)n2)n1-c1ccccc1 | 44.6%
4 | Cc1ccc(-c2nc([P+](c3ccccc3)(c3ccccc3)c3ccccc3)c(S(=O)(=O)c3ccc(C)cc3)o2)cc1 | 5.62% (active)
5 | O=S(=O)(NCCNc1nccc(-c2c(-c3ccc(F)c(O)c3)nc3occn23)n1)c1ccc(Cl)cc1 | 92.7%
6 | COc1ccc2c(c1)c(-c1nc(-c3c[nH]c4ccncc34)cs1)cn2C | -86.3% (active)
7 | CC(C)c1ccc(C(=O)Nc2nc3ccc(O)c(CN(C)C)c3s2)cc1 | 65.4%
8 | O=C1Nc2ccccc2/C1=C/c1nc2ccccc2c(=O)[nH]1 | 84.2%
9 | O=C(c1ccccc1)c1ccc(C2CCCCC2)cc1 | 82.2%
10 | C=CC(=O)N1CCN(c2cccc(Oc3nccc(Nc4nnc(-c5ccc(Br)cc5)s4)n3)c2)CC1 | 38.9%
11 | O=C1C(Cl)=C(Nc2ccc(S(=O)(=O)N3CCOCC3)cc2)C(=O)c2ccccc21 | 78.5%
12 | CCOC(=O)C1=C(C)NC(=O)NC1c1c(Cl)n(CCCl)c2ccccc12 (stereo not given) | 86.6%
13 | CCCC/C=C/[C@@H]1C[C@H]1CCO | 98.9%
14 | C=C(CBr)[C@@H]1CC[C@]2(C(=O)O)CC[C@]3(C)[C@H](CC[C@@H]4[C@@]5(C)CCC(=O)C(C)(C)[C@@H]5CC[C@]43C)[C@@H]12 | 82%
15 | CC/C=C\C[C@H](O)C/C=C1/C(=O)C=C[C@@H]1C/C=C\CCCC(=O)N(C)C | -9.48% (active)
16 | CNC(=O)c1[nH]cc(-c2ccc(OC)cc2)c1-c1cc(OC)c2c(c1OC)OCO2 | 83.6%
17 | O=C(/C=C/c1cccs1)Nc1ncc(Cc2ccccc2F)s1 | 23%
18 | CCCn1cc2c(=O)nc3sc(Cc4ccccc4)c(C)n3c2n1 | 87.7%
19 | CCC(C)N(CCNc1cc(OC)cc2cccnc12)CC(C)C (stereo not given) | 94.1%
20 | C1CCC([PH+](C2CCCCC2)C2CCCCC2[PH+](C2CCCCC2)C2CCCCC2)CC1.[Au].[CH-]1CCCCC1C1CCCC[N-]1 (stereo not given) | -88% (active)

Row | SMILES | growth
21 | O=C1/C(=C/c2ccccc2Br)COc2ccc(O)cc21 | 72.5%
22 | O=C(Nc1ccccc1O)c1ccc(CNC(=O)c2sccc2Nc2ccnc(C(F)(F)F)c2)cc1 | 35.2%
23 | N#Cc1c(-c2ccc(Cl)cc2)nc(NN2C(=O)c3ccccc3C2=O)nc1N1CCOCC1 | 90.4%
24 | O=C(OC(CO)C(=O)NC12CC3CC(CC(C3)C1)C2)c1ccc(Cl)cc1 (stereo not given) | 99.4%
25 | COc1ccc(/C=N/C2=C(C#N)C(c3ccccc3)c3ccc4ccccc4c3O2)cc1 (stereo not given) | 28%
26 | CC(C)c1ccc(C(=O)Nc2sc3c(c2C(N)=O)CCC(=O)C3)cc1 | -43.9% (active)
27 | N=C(N)c1ccc(-c2ccc(-c3ccc(Cl)cc3Cl)s2)cc1 | -67.3% (active)
28 | O=C(/C=C/c1cccc(Cl)c1)c1ccc(Nc2nc(Nc3ccc(F)cc3)nc(Nc3ccc(Cl)cc3)n2)cc1 | 112%
29 | COc1c(B(O)O)cccc1-c1nc2c(F)cc3[nH]ncc3c2c2c1CCCC2 | -28% (active)
30 | N#Cc1ccc(O)c(C2=NCC(c3ccccc3)O2)c1 (stereo not given) | 8.26% (active)
31 | COC(=O)c1nc(-c2ccccc2)oc1S(=O)(=O)Cc1ccccc1 | 8.14% (active)
32 | OCCn1cc(-c2nc(-c3c[nH]c4ncccc34)cs2)c2cc(F)ccc21 | 70.7%
33 | O=[N+]([O-])c1cccc(-c2nc3cc4nc5ccccc5[nH]c4cc3n2)c1 | 104%
34 | CN(C)c1ccc(C(=O)OCCCCCCl)cc1 | 89.1%
35 | CC(C)COc1nc2c(c(=O)n(C)c(=O)n2C)n1C | 107%
36 | Nc1nc(-c2ccc(Cl)cc2)nc2c1sc(=S)n2-c1ccccc1 | 42.3%
37 | Cc1ccc(NC(=O)c2sc3nc(C)c(Br)c(C)c3c2N)cc1 | 74.3%
38 | Cc1cc(N2CCCCC2)cc(C)c1-c1csc(NC(=O)c2ccncc2)n1 | 49.5%
39 | CCN1C(=S)N(c2ccccc2)C2C1NN=c1s/c(=C3\C(=O)N(C(C)C)c4ccccc43)c(=O)n12 (stereo not given) | 76.2%
40 | O=C(N(c1ccccc1)c1ccccc1)n1cc(I)c2nc(Cl)nc(Cl)c21 | 39.6%

Test system: A498 renal
Test: as above
Settings: 10 µM unless noted

Row | SMILES | growth
41 | CCCCCCCC[C@@H]1N[C@@H](C(=O)OC)Cc2c1[nH]c1ccccc21 | 88.7%
42 | COC(=O)c1cc(N=C2NC(=O)/C(=C/C=C/c3ccccc3)S2)ccc1O | 17.6%
43 | CSc1nnc(-c2cc3c([nH]c4ccccc43)c(-c3cccc(O)c3)n2)n1-c1ccccc1 | 25.5%
44 | Cc1ccc(-c2nc([P+](c3ccccc3)(c3ccccc3)c3ccccc3)c(S(=O)(=O)c3ccc(C)cc3)o2)cc1 | -0.861% (active)
45 | O=S(=O)(NCCNc1nccc(-c2c(-c3ccc(F)c(O)c3)nc3occn23)n1)c1ccc(Cl)cc1 | 97.9%
46 | COc1ccc2c(c1)c(-c1nc(-c3c[nH]c4ccncc34)cs1)cn2C | 65.7%
47 | CC(C)c1ccc(C(=O)Nc2nc3ccc(O)c(CN(C)C)c3s2)cc1 | 72.3%
48 | O=C1Nc2ccccc2/C1=C/c1nc2ccccc2c(=O)[nH]1 | 102%
49 | O=C(c1ccccc1)c1ccc(C2CCCCC2)cc1 | 77.9%
50 | C=CC(=O)N1CCN(c2cccc(Oc3nccc(Nc4nnc(-c5ccc(Br)cc5)s4)n3)c2)CC1 | 79.7%
51 | O=C1C(Cl)=C(Nc2ccc(S(=O)(=O)N3CCOCC3)cc2)C(=O)c2ccccc21 | 68.8%
52 | CCOC(=O)C1=C(C)NC(=O)NC1c1c(Cl)n(CCCl)c2ccccc12 (stereo not given) | 95.3%
53 | CCCC/C=C/[C@@H]1C[C@H]1CCO | 102%
54 | C=C(CBr)[C@@H]1CC[C@]2(C(=O)O)CC[C@]3(C)[C@H](CC[C@@H]4[C@@]5(C)CCC(=O)C(C)(C)[C@@H]5CC[C@]43C)[C@@H]12 | 110%
55 | CC/C=C\C[C@H](O)C/C=C1/C(=O)C=C[C@@H]1C/C=C\CCCC(=O)N(C)C | 50.2%
56 | CNC(=O)c1[nH]cc(-c2ccc(OC)cc2)c1-c1cc(OC)c2c(c1OC)OCO2 | 109%
57 | O=C(/C=C/c1cccs1)Nc1ncc(Cc2ccccc2F)s1 | 4.45% (active)
58 | CCCn1cc2c(=O)nc3sc(Cc4ccccc4)c(C)n3c2n1 | 100%
59 | CCC(C)N(CCNc1cc(OC)cc2cccnc12)CC(C)C (stereo not given) | 92.8%
60 | C1CCC([PH+](C2CCCCC2)C2CCCCC2[PH+](C2CCCCC2)C2CCCCC2)CC1.[Au].[CH-]1CCCCC1C1CCCC[N-]1 (stereo not given) | -71.1% (active)

Row | SMILES | growth
61 | O=C1/C(=C/c2ccccc2Br)COc2ccc(O)cc21 | 113%
62 | O=C(Nc1ccccc1O)c1ccc(CNC(=O)c2sccc2Nc2ccnc(C(F)(F)F)c2)cc1 | 6.31% (active)
63 | N#Cc1c(-c2ccc(Cl)cc2)nc(NN2C(=O)c3ccccc3C2=O)nc1N1CCOCC1 | 94.7%
64 | O=C(OC(CO)C(=O)NC12CC3CC(CC(C3)C1)C2)c1ccc(Cl)cc1 (stereo not given) | 103%
65 | COc1ccc(/C=N/C2=C(C#N)C(c3ccccc3)c3ccc4ccccc4c3O2)cc1 (stereo not given) | 19.3%
66 | CC(C)c1ccc(C(=O)Nc2sc3c(c2C(N)=O)CCC(=O)C3)cc1 | 62.5%
67 | N=C(N)c1ccc(-c2ccc(-c3ccc(Cl)cc3Cl)s2)cc1 | 86.3%
68 | O=C(/C=C/c1cccc(Cl)c1)c1ccc(Nc2nc(Nc3ccc(F)cc3)nc(Nc3ccc(Cl)cc3)n2)cc1 | 124%
69 | COc1c(B(O)O)cccc1-c1nc2c(F)cc3[nH]ncc3c2c2c1CCCC2 | -64.6% (active)
70 | N#Cc1ccc(O)c(C2=NCC(c3ccccc3)O2)c1 (stereo not given) | 63.5%
71 | COC(=O)c1nc(-c2ccccc2)oc1S(=O)(=O)Cc1ccccc1 | 98.1%
72 | OCCn1cc(-c2nc(-c3c[nH]c4ncccc34)cs2)c2cc(F)ccc21 | 23%
73 | O=[N+]([O-])c1cccc(-c2nc3cc4nc5ccccc5[nH]c4cc3n2)c1 | 92.1%
74 | CN(C)c1ccc(C(=O)OCCCCCCl)cc1 | 83.9%
75 | CC(C)COc1nc2c(c(=O)n(C)c(=O)n2C)n1C | 84.7%
76 | Nc1nc(-c2ccc(Cl)cc2)nc2c1sc(=S)n2-c1ccccc1 | 26.3%
77 | Cc1ccc(NC(=O)c2sc3nc(C)c(Br)c(C)c3c2N)cc1 | 76.5%
78 | Cc1cc(N2CCCCC2)cc(C)c1-c1csc(NC(=O)c2ccncc2)n1 | 42.9%
79 | CCN1C(=S)N(c2ccccc2)C2C1NN=c1s/c(=C3\C(=O)N(C(C)C)c4ccccc43)c(=O)n12 (stereo not given) | 97.5%
80 | O=C(N(c1ccccc1)c1ccccc1)n1cc(I)c2nc(Cl)nc(Cl)c21 | 67.9%
